The panel holds about 79,000 compounds, 15% with a hit somewhere; the sample as a whole holds those more often. Calls of active or inactive are those of the source. Rule as the data show it: active = growth inhibition above about 70%; inactive = the rest.
Experiment: NCI Yeast Anticancer Drug Screen. Data for the bub3 strain (AID 167)
Conditions: S. cerevisiae bub3 mutant strain, at 50.0 µM, stronger effect = higher value
Procedure, shortened: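 Inhibition values come from growth of compound-treated mutant yeast normalised to vehicle-treated controls.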

Row | SMILES | growth inhibition
1 | CCSC1(SCC)C(=O)OC2=C(CCCC2)C1N1CCOCC1 (stereo not given) | 13.3% (inactive)
2 | NC(=O)C(CCc1cccc2ccccc12)c1ccccc1 (stereo not given) | 95.8% (active)
3 | NC(CCCCCC(N)C(=O)O)C(=O)O (stereo not given) | 18.8% (inactive)
4 | CN(C)CC(CN(C)C)C(=O)C1CCCCC1 | 23.2% (inactive)
5 | O=C1/C(=C/c2ccc([N+](=O)[O-])cc2)Sc2scc(-c3cccc([N+](=O)[O-])c3)[n+]21 | 87% (active)
6 | CC(C)(C)c1cc(C(P(=O)(c2ccccc2)c2ccccc2)P(=O)(c2ccccc2)c2ccccc2)cc(C(C)(C)C)c1O | 96.3% (active)
7 | COC(=O)c1cc(=O)n(-c2ccccc2C(F)(F)F)c(SC)n1 | 99.5% (active)
8 | CSC(SC)=C1C(=O)NC(Cc2ccccc2)C1=O (stereo not given) | 50.3% (inactive)
9 | c1ccc(C(c2ccccc2)c2ccc3ccccc3n2)cc1 | 61.4% (inactive)
10 | CN(C)c1nc(N(C)C)nc([N+](C)(C)C)n1 | 98% (active)
11 | CCCNC(=S)N/N=C(/C)c1nccc2ccccc12 | 14.8% (inactive)
12 | OC(CN1CCc2ccccc2C1)c1ccc2ccccc2c1 (stereo not given) | 94.6% (active)
13 | Nc1nc(N)c2nc(CNc3ccc(C(=O)NC(CCC(=O)O)C(=O)O)cc3)ccc2n1 (stereo not given) | -38.9% (inactive)
14 | O=c1c2ccccc2c2ccccc2n1O | 95% (active)
15 | CC(=O)N1c2ccccc2Sc2ccc3ccc(C(=O)CCl)cc3c21 | 89.2% (active)
16 | CC(NNC(=S)N1CC2CCC(CC2)C1)c1nccc2ccccc12 (stereo not given) | 99% (active)
17 | O=C1O/C(=C(\Cc2ccccc2)c2ccccc2)N(c2ccccc2)C1=O | 14.9% (inactive)
18 | S=c1sc2ccccc2n1C=Nc1ccccc1 | 99.1% (active)
19 | CSc1nc(NC2OC(CO)C(O)C(O)C2O)c(Cl)c(=O)[nH]1 (stereo not given) | -1.4% (inactive)
20 | C=CCN1/C(=C\C=C\c2ccc3cc(C)ccc3[n+]2CC=C)C=Cc2cc(C)ccc21 | 91% (active)

Row | SMILES | growth inhibition
21 | S=c1[nH]nc(SCc2ccc(Cl)c(Cl)c2)c2[nH]cnc12 | 9.25% (inactive)
22 | Nc1ccc(C(=O)/C=C/c2ccccn2)cc1 | 66.8% (inactive)
23 | CCOC(=O)C(C(=O)O)(C(c1ccccc1)c1ccccc1)C(c1ccccc1)c1ccccc1 | 98.3% (active)
24 | CSC(=S)n1nc(-c2ccccc2)c(N=Nc2ccc(Br)cc2)c1-c1ccccc1 | 0.05% (inactive)
25 | COc1ccc([N+](=O)[O-])cc1Nc1c2ccccc2nc2ccccc12 | 46.5% (inactive)
26 | C=CCN1/C(=C/C=C\c2sc3ccccc3[n+]2CC=C)Sc2ccccc21 | 92.2% (active)
27 | COc1ccc(/C=C/C(C(=O)O)C(=O)O)cc1 | 82.5% (active)
28 | CN(C)C(=O)c1cc(Br)cc(-c2ccccc2)c1O | 87.5% (active)
29 | Cc1cc(N=[N+]=[N-])c2cc(C3CCCCC3)ccc2n1 | 90.9% (active)
30 | [Cu+2].[O-]/N=C/c1cccc(O)c1[O-].[O-]/N=C/c1cccc(O)c1[O-] | 97.7% (active)
31 | c1ccc(Cn2nnc(-c3ccccc3)c2-c2ccccc2)cc1 | 94% (active)
32 | CCOc1ccc2nc(Cl)sc2c1 | 96.3% (active)
33 | CCOC(=O)c1sc2c(c1O)c(=O)n(-c1ccccc1)c(=S)n2-c1ccccc1 | 95.2% (active)
34 | O=C(O)c1c[nH]c2cc(Cl)ccc2c1=O | -19.8% (inactive)
35 | Cc1cc2c(cc1O)CC[C@@H]1[C@@H]2CC[C@]2(C)[C@@H](O)CC[C@@H]12 | 37.5% (inactive)
36 | NC(=O)NOCC1NC(=O)NC1=O (stereo not given) | -21.8% (inactive)
37 | CCOC(=O)c1cnc2cc3cccccc3n2c1=O | 31.6% (inactive)
38 | CC(CO)CCC(=O)C(C)C1C(=O)CC2CC3CC(O)CCC3(C)CC21C (stereo not given) | 63.6% (inactive)
39 | N#CSC#Cc1ccc(C#CSC#N)cc1 | 88.3% (active)
40 | CCS/C(SC)=C(/c1ccccc1)[P+](c1ccccc1)(c1ccccc1)c1ccccc1 | 91% (active)

Experiment: NCI Yeast Anticancer Drug Screen. Data for the mlh1 rad18 strain (AID 175)
Conditions: S. cerevisiae mlh1 rad18 strain growth inhibition; at 5.0 µM (retest, dose inferred, filed as 0.5); stronger effect = higher value
Procedure, shortened: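 A repair-deficient yeast strain is exposed to test compound, and growth is scored relative to vehicle-treated controls.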

Row | SMILES | growth inhibition
41 | CCSC1(SCC)C(=O)OC2=C(CCCC2)C1N1CCOCC1 (stereo not given) | -1% (inactive)
42 | NC(=O)C(CCc1cccc2ccccc12)c1ccccc1 (stereo not given) | -8% (inactive)
43 | NC(CCCCCC(N)C(=O)O)C(=O)O (stereo not given) | -241% (inactive)
44 | CN(C)CC(CN(C)C)C(=O)C1CCCCC1 | 12% (inactive)
45 | O=C1/C(=C/c2ccc([N+](=O)[O-])cc2)Sc2scc(-c3cccc([N+](=O)[O-])c3)[n+]21 | 51% (inactive)
46 | CC(C)(C)c1cc(C(P(=O)(c2ccccc2)c2ccccc2)P(=O)(c2ccccc2)c2ccccc2)cc(C(C)(C)C)c1O | -3% (inactive)
47 | COC(=O)c1cc(=O)n(-c2ccccc2C(F)(F)F)c(SC)n1 | 39% (inactive)
48 | CSC(SC)=C1C(=O)NC(Cc2ccccc2)C1=O (stereo not given) | 5% (inactive)
49 | c1ccc(C(c2ccccc2)c2ccc3ccccc3n2)cc1 | -3% (inactive)
50 | CN(C)c1nc(N(C)C)nc([N+](C)(C)C)n1 | -5% (inactive)
51 | CCCNC(=S)N/N=C(/C)c1nccc2ccccc12 | 3% (inactive)
52 | OC(CN1CCc2ccccc2C1)c1ccc2ccccc2c1 (stereo not given) | 25% (inactive)
53 | Nc1nc(N)c2nc(CNc3ccc(C(=O)NC(CCC(=O)O)C(=O)O)cc3)ccc2n1 (stereo not given) | -8% (inactive)
54 | O=c1c2ccccc2c2ccccc2n1O | 94% (active)
55 | CC(=O)N1c2ccccc2Sc2ccc3ccc(C(=O)CCl)cc3c21 | 65% (inactive)
56 | CC(NNC(=S)N1CC2CCC(CC2)C1)c1nccc2ccccc12 (stereo not given) | 98% (active)
57 | O=C1O/C(=C(\Cc2ccccc2)c2ccccc2)N(c2ccccc2)C1=O | -6% (inactive)
58 | S=c1sc2ccccc2n1C=Nc1ccccc1 | -2% (inactive)
59 | CSc1nc(NC2OC(CO)C(O)C(O)C2O)c(Cl)c(=O)[nH]1 (stereo not given) | 2% (inactive)
60 | C=CCN1/C(=C\C=C\c2ccc3cc(C)ccc3[n+]2CC=C)C=Cc2cc(C)ccc21 | 79% (active)

Row | SMILES | growth inhibition
61 | S=c1[nH]nc(SCc2ccc(Cl)c(Cl)c2)c2[nH]cnc12 | -21% (inactive)
62 | Nc1ccc(C(=O)/C=C/c2ccccn2)cc1 | 6% (inactive)
63 | CCOC(=O)C(C(=O)O)(C(c1ccccc1)c1ccccc1)C(c1ccccc1)c1ccccc1 | 99% (active)
64 | CSC(=S)n1nc(-c2ccccc2)c(N=Nc2ccc(Br)cc2)c1-c1ccccc1 | 5% (inactive)
65 | COc1ccc([N+](=O)[O-])cc1Nc1c2ccccc2nc2ccccc12 | 1% (inactive)
66 | C=CCN1/C(=C/C=C\c2sc3ccccc3[n+]2CC=C)Sc2ccccc21 | 90% (active)
67 | COc1ccc(/C=C/C(C(=O)O)C(=O)O)cc1 | -4% (inactive)
68 | CN(C)C(=O)c1cc(Br)cc(-c2ccccc2)c1O | -4% (inactive)
69 | Cc1cc(N=[N+]=[N-])c2cc(C3CCCCC3)ccc2n1 | -2% (inactive)
70 | [Cu+2].[O-]/N=C/c1cccc(O)c1[O-].[O-]/N=C/c1cccc(O)c1[O-] | -4% (inactive)
71 | c1ccc(Cn2nnc(-c3ccccc3)c2-c2ccccc2)cc1 | 14% (inactive)
72 | CCOc1ccc2nc(Cl)sc2c1 | -12% (inactive)
73 | CCOC(=O)c1sc2c(c1O)c(=O)n(-c1ccccc1)c(=S)n2-c1ccccc1 | 92% (active)
74 | O=C(O)c1c[nH]c2cc(Cl)ccc2c1=O | -1% (inactive)
75 | Cc1cc2c(cc1O)CC[C@@H]1[C@@H]2CC[C@]2(C)[C@@H](O)CC[C@@H]12 | -35% (inactive)
76 | NC(=O)NOCC1NC(=O)NC1=O (stereo not given) | 1% (inactive)
77 | CCOC(=O)c1cnc2cc3cccccc3n2c1=O | -1% (inactive)
78 | CC(CO)CCC(=O)C(C)C1C(=O)CC2CC3CC(O)CCC3(C)CC21C (stereo not given) | 16% (inactive)
79 | N#CSC#Cc1ccc(C#CSC#N)cc1 | 100% (active)
80 | CCS/C(SC)=C(/c1ccccc1)[P+](c1ccccc1)(c1ccccc1)c1ccccc1 | 98% (active)

Source: PubChem BioAssay (NCI)
